Screens (PubChem)
Only some compounds are listed: those with a hit (about 2.3% of all), similar ones and a draw of the others.
CHRM1 antagonist: blocks human M1 muscarinic receptor; P11229; CHO-K1 hM1, Fluo-8 calcium fluorescence, ACh EC80 antagonist; inhibition, % at 3 µM; 360,000 tested, 1.3% active; AID 588852;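 active = percent inhibition above its own plate's cutoff, namely the mean of that plate's compound wells plus 3 SD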;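 also: peak over basal fluorescence ratio during 140 s after agonist addition; 0% = ACh EC80 plus DMSO and 100% = DMSO alone without agonist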
Target sequence (P11229 whole entry, looked up): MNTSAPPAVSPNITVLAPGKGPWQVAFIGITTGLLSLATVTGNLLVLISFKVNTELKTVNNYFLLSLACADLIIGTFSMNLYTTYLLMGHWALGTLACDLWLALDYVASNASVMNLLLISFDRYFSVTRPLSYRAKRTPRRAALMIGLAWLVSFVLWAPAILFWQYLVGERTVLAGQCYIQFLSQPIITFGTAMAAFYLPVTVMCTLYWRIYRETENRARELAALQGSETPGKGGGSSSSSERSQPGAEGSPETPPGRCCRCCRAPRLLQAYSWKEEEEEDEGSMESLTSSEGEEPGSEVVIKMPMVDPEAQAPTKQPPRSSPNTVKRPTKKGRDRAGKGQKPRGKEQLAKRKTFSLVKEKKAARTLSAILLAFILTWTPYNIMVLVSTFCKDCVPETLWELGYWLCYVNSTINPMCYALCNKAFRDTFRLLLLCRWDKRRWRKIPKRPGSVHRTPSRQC
M1 PAM parental: nonselective activator or artifact in parental CHO-K1 calcium assay; activation, % at 3 µM; 360,000 tested, 0.02% active; ATP EC20, Fluo-8 calcium fluorescence; 0% at ATP EC20, 100% at ATP max;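 active = activation above the run cutoff, the mean activation of all test compounds plus 3 SD, cut at about 40% in these data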;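 also: peak over basal fluorescence ratio in a 140 s read after ATP addition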
M1 ag parental: nonselective activator or artifact in parental CHO-K1 cells. Fluo-8 calcium fluorescence; scaled to maximal ATP response, vehicle zero. activation, % at 3 µM. 360,000 tested, 0.48% active; in the data active = activation above about 15%;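 also: untransfected CHO-K1 host cells lacking M1 receptor as counterscreen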
CHRM1 PAM: positive allosteric modulators of human M1 muscarinic receptor | AID 588819 | P11229 | activation, % at 3 µM | CHO-K1 hM1, Fluo-8 calcium fluorescence, ACh EC20; 0% = ACh EC20, 100% = maximal ACh | 360,000 tested, 0.088% active; in the data active = activation above about 19%, passing the limit was not always enough
CHRM1 agonist: activates human CHRM1 receptor. P11229. CHO-K1 hM1, Fluo-8 calcium fluorescence, agonist mode; 0% DMSO, 100% acetylcholine EC100. activation, % at 3 µM. 360,000 tested, 0.33% active. AID 588814;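 active = activation above the run's mean compound activation plus 3 SD, cut at about 16% in these data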;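 also: peak over basal fluorescence ratio within a 140 s kinetic read after compound addition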
CHO-K1 Ca antag: M1 antagonist counterscreen hit in parental CHO-K1 cells | 360,000 tested, 0.6% active | ATP-induced calcium, Fluo-8 fluorescence | inhibition, % at 3 µM;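 active = inhibition above a per-plate cutoff, the plate's mean sample inhibition plus 3 SD, cut at about 24% in these data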;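 also: 0% = DMSO plus EC80 ATP and 100% = DMSO alone without ATP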
* = called active by the depositor.

SMILES	CHRM1 antagonist	M1 PAM parental	M1 ag parental	CHRM1 PAM	CHRM1 agonist	CHO-K1 Ca antag
O=C(N/N=C/C1CC2C=CC1C2)c1ccccc1O (configuration not stated)	-18	10	0	16	2	-8
O=C(CSc1nnc(-c2cccnc2)n1-c1ccccc1)NCc1ccc2c(c1)OCO2	13	-10	0	-8	-3	24*
Cc1ccc([N+](=O)[O-])cc1N=Cc1ccc(Br)s1	11	5	0	-3	-3	-6
NC(=O)c1ccsc1NC(=O)COC(=O)c1ccc(Cl)cc1	11	-4	8	-13	0	14
COc1ccccc1OCC(=O)OCC(=O)Nc1sccc1C(N)=O	7	9	12	-13	0	-1
CN(C)C(CNC(=O)c1cc(S(=O)(=O)N(C)Cc2ccccc2)ccc1Cl)c1ccco1 (configuration not stated)	31*	-8	11	-13	-1	17
CCOC(=O)C1CCCN(C(=O)CSc2ccc(Br)cc2)C1 (configuration not stated)	5	-10	0	-1	-7	18
Cc1cccc(C(=O)Nc2ccc(NC(=O)CN3CCOCC3)cc2)c1	-5	-18	1	3	-1	-15
Cc1ccc(C)c(NC(=O)C2CCN(S(=O)(=O)c3ccc4c(c3)NC(=O)CO4)CC2)c1	36*	4	2	-3	-4	-8
CCOc1cc(CNCc2ccccc2)ccc1OCc1ccc(Cl)cc1	5	-12	20*	2	0	29*
CN(C)CCC(O)(c1ccccc1)c1ccccc1	67*	2	1	-35	-15	-14
OCC1(Cc2ccc(Cl)cc2)CCN(Cc2ccccc2F)CC1	9	-1	2	-11	-8	0
COCCN(CC(=O)Nc1cccc(C)c1C)C(=O)c1cc(-c2ccncc2)nc2ccccc12	34*	-7	6	-17	-1	0
CCN1CCN(CCc2nc3cc(NC(=O)COc4ccc(Cl)cc4)ccc3n2C)CC1	-10	16	2	5	-7	-15
CC(C)C[C@H](NC(=O)/C=C/[C@H]1O[C@@H](n2ccc(=O)[nH]c2=O)[C@H](O)[C@@H]1O)C(=O)O	-14	-11	0	7	17*	16
Cc1cc2ncn(C3CC(=O)N(C)C3=O)c2cc1C (configuration not stated)	-9	7	0	9	-5	-7
O=C(Nc1ccccc1N1CCCC1)c1cc(=O)[nH]c2ccccc12	-9	11	2	3	-1	-6
CN(CC(=O)Nc1ccc(Cl)c(C(F)(F)F)c1)C(=O)CNC(=O)C1CCCCC1	-6	-1	0	5	1	7
Cn1c(NCc2ccccc2O)nc2ccccc21	-2	4	0	1	-5	6
CCOC(=O)Nc1ccc2c(c1)N(C(=O)N1CCN(C)CC1)c1ccccc1CC2	49*	12	0	-16	1	-17
O=C(Nc1cccc(S(=O)(=O)Nc2ccc(Cl)cc2)c1)c1ccc(Cl)nc1	29*	-2	14	-15	1	28*
CCCNC(=O)C1(C)CCCN(Cc2ccccc2C#N)C1 (configuration not stated)	-1	6	0	2	-3	-8
CCn1c(NCc2ccccn2)nc2ccccc21	1	-8	0	5	-2	24*
OC(COC(c1ccccc1)c1ccccc1)CN1CCN(c2ccccn2)CC1 (configuration not stated)	42*	15	5	-26	-8	-1
C[C@H](NC(=O)c1ccc(C(C)(C)C)cc1)C(=O)N1CCN(C/C=C/c2ccccc2)CC1	46*	16	5	-16	38*	-22
SMILES	CHRM1 antagonist	M1 PAM parental	M1 ag parental	CHRM1 PAM	CHRM1 agonist	CHO-K1 Ca antag
COc1cccc(CN2CCc3ccc(NC(=O)CCc4ccc(C)cc4)cc3C2)c1O	38*	11	13	-15	1	6
COc1cc2c(cc1NC(=O)CN1CCN(S(=O)(=O)c3ccc(C)cc3)CC1)oc1ccccc12	-31	-6	0	23*	15	12
CC(=O)Nc1ccc(Nc2ncnc3c2cnn3-c2cccc(C)c2)cc1	5	7	0	0	-3	-8
COc1ccc2cc(C#N)c(SCC(=O)NNC(=O)Cc3ccccc3)nc2c1	-1	15	0	1	-5	-2
O=C(COc1ccccc1/C=C1\SC(=S)NC1=O)Nc1ccc(F)cc1	2	10	0	-3	0	-13
CN1C(=O)c2cccc3c(S(N)(=O)=O)ccc1c23	0	13	16*	6	4	0
O=c1c2c(nc3n1CCCCC3)-c1ccccc1CC21CCCC1	31*	10	0	-33	-9	-25
COc1ccccc1CNCc1ccc(OC)c2ccccc12	-1	5	5	-1	1	-6
OC(C#CCCN1CCCCC1)(c1ccccc1)c1ccccc1	99*	10	0	-27	-3	-10
Cc1cc(O)c(C(=O)/C=C/c2ccccc2O)c(=O)o1	-15	9	3	9	-1	24*
Cc1ccccc1S(=O)(=O)N1C[C@H]2CON(C)[C@H]2C[C@H]1c1cccc(-c2ccc(C#N)cc2)c1	-9	12	1	2	-8	6
CC(NC(=O)COC(=O)c1ccccc1O)c1ccccc1 (configuration not stated)	-14	4	1	10	1	-2
COc1ccc(NS(=O)(=O)c2ccc(OCC(=O)N3CCOCC3)cc2)cc1	3	18	3	-2	0	4
CCCCn1c(N)c(N(CCOC)C(=O)c2ccc3c(c2)C(=O)N(c2ccccc2C)C3=O)c(=O)[nH]c1=O	33*	-10	0	-1	-2	7
